The values below come from ChEMBL document CHEMBL2218924, “A broad activity screen in support of a chemogenomic map for kinase signalling research and drug discovery” (Biochem J, 2013).

In the assay the target is Activated CDC42 kinase 1 (Homo sapiens) (UniProt Q07912). Conditions: at 10 µM.
Sequence of Activated CDC42 kinase 1 (Homo sapiens) (Q07912 whole entry, looked up): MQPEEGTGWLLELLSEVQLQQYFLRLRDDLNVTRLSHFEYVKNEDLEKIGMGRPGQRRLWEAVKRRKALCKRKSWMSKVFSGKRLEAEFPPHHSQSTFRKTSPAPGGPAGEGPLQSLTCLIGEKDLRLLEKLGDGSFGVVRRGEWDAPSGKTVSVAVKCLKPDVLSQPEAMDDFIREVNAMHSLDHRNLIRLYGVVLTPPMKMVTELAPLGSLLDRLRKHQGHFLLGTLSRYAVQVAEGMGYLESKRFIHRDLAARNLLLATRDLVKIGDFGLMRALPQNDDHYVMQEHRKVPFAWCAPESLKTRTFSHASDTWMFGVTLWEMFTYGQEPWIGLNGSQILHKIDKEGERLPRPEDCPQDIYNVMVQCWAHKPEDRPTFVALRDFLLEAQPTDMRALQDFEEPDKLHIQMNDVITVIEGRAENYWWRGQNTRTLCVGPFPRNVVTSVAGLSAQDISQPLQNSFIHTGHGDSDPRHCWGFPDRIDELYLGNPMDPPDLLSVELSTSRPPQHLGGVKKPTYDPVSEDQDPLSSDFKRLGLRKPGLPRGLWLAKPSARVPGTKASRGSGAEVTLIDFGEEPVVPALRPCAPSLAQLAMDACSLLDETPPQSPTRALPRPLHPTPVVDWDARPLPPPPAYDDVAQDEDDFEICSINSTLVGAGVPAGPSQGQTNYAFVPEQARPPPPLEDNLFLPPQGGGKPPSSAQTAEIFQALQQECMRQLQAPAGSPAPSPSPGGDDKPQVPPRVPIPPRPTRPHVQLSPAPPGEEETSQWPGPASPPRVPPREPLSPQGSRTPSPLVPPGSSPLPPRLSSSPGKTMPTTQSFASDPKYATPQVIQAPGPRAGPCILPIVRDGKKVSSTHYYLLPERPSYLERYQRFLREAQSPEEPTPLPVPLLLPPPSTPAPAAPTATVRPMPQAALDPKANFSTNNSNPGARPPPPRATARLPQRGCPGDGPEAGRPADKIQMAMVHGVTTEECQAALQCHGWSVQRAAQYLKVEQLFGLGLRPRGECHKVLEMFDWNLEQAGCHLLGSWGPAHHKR
Consider `COc1cc2ncnc(Nc3cccc(Cl)c3)c2cc1OC`, for which the residual activity came out at 6%. With `N#Cc1c(NC(=O)c2cccc3ccccc23)sc2c1CCCC2`, the residual activity was 61%. Molecule `O=C1Cc2c([nH]c3ccc(Br)cc23)-c2ccccc2N1` yielded a residual activity of 3%. To `Cn1c2ccccc2c2c3c(c4c5ccccc5n(CCC#N)c4c21)CNC3=O` belongs 0%; to `O=C1NC(=O)C(c2cn(CCCO)c3ncccc23)=C1c1cnccn1`, 71%.

Turning to `O=C(c1ccccc1)c1ccc(N2CCOCC2)cc1O`, the residual activity is 72%. Consider `CC(C)(C)n1nc(Cc2cccc3ccccc23)c2c(N)ncnc21`, for which the residual activity is 2%. In turn, `Oc1cccc(-c2nc(N3CCOCC3)c3oc4ncccc4c3n2)c1` showed a residual activity of 69%. To `O=C1Cc2c([nH]c3ccc([N+](=O)[O-])cc23)-c2ccccc2N1` belongs 24%; to `O=c1cc(N2CCOCC2)oc2c1ccc1ccccc12`, 77%.

On to `O=C1Nc2ccccc2/C1=C\c1c(Cl)[nH]c2ccccc12`, for which the residual activity came out at 48%. The molecule `Nc1ncnc2c1c(-c1ccc(Oc3ccccc3)cc1)cn2C1CCCC1` displayed a residual activity of 1%. The same measure for `COc1cc2nccc(Oc3ccc(NC(=O)Nc4cc(C)on4)c(Cl)c3)c2cc1OC`: 6%; for `Cn1sc(=O)n(Cc2ccccc2)c1=O`: 64%. Molecule `CCCC(=O)Oc1ccc2[nH]c(C(=O)c3cc4ccccc4[nH]3)cc2c1` showed a residual activity of 65%.

Consider `O=C1NC(=O)c2c1c1c3ccccc3[nH]c1n1cncc21`, for which the residual activity amounted to 23%.

Molecule `Nc1ncnc2[nH]nc(Nc3ccc(F)cc3)c12` showed a residual activity of 17%. Consider `O=C1NC(=O)C(c2c[nH]c3ccccc23)=C1c1c[nH]c2ccccc12`, for which the residual activity amounted to 21%. For `Nc1n[nH]c2nc3ccccc3nc12`, the residual activity was determined as 40%.

The molecule `NC(=O)Nc1sc(-c2ccc(F)cc2)cc1C(N)=O` showed a residual activity of 2%.
